# Measured values from PubChem BioAssay (Tox21).
# Where “and” joins values, the source holds several entries; their conditions need not be identical. Equal values may be shown once. Inconclusive results are not listed. Entries that show only a call come without a potency. Calls of active or inactive are those of the source. Unless noted, calls follow the shape of the dose curve; as a rule, active = well fitted curve in the direction sought with a large enough effect in the repeat runs; inconclusive = weak or mixed curves; inactive = no such curve, though single readings can be large; an effect the other way counts as inactive or inconclusive.
# Tests used:
# [1] = qHTS assay for small molecule agonists of the p53 signaling pathway (AID 651631; calls by dose curve; also: nearly all actives have a fitted effect of over 15% in size; also: potency is read from the fitted curve at half-maximal effect)
# How it was run: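 Quantitative high-throughput format: 4,000 p53RE-bla HCT-116 cells/well, 5 h pre-incubation, 16 h compound exposure at 37 °C, 2 h room-temperature substrate step, fluorescence intensity measured.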
# [2] = qHTS assay for small molecules that induce genotoxicity in human embryonic kidney cells expressing luciferase-tagged ATAD5 (AID 651632); also: nearly all actives have a fitted effect of over 15% in size; also: potency is read from the fitted curve at half-maximal effect
# How it was run: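 HEK293T cells carrying a luciferase reporter tagged to ATAD5 were exposed to compound or DMSO vehicle for 16 hr at 37C, 5% CO2. Amplite was added, and after 30 min at room temperature luciferase activity was read as a marker of ATAD5 induction.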
# [3] = qHTS assay for small molecule agonists of the p53 signaling pathway - cell viability (AID 651633; calls by dose curve; also: nearly all actives have a fitted effect of over 30% in size; also: potency is read from the fitted curve at half-maximal effect)
# How it was run: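 p53RE-bla cells were treated with compound for 16 hours at 37 C. Cytotoxicity was then measured as CellTiter-Glo luminescence after 30 min at room temperature.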
# [4] = qHTS assay for small molecules that induce genotoxicity in human embryonic kidney cells expressing luciferase-tagged ATAD5 - cell viability (AID 651634; calls by dose curve; also: nearly all actives have a fitted effect of over 25% in size; also: potency is read from the fitted curve at half-maximal effect)
# How it was run: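 HEK293T cells expressing luciferase-tagged ATAD5 were exposed to compound or DMSO for 15.5 hr at 37C, 5% CO2. Viability was then read as live-cell protease activity by CellTiter-Fluor fluorescence after 30 min at 37C.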
# [5] = qHTS assay for small molecule disruptors of the mitochondrial membrane potential - cell viability (AID 720634; calls by dose curve;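 also: human HepG2 liver cancer cells; series mostly up to about 83 µM; nearly all actives have a fitted effect of over 20% in size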)
# How it was run: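 HepG2 cells seeded overnight at 37 C, then exposed to compound or DMSO for 1 hr at 37 C, 5% CO2. m-MPI dye added, then CellTiter-Glo for 30 min at room temperature; viability read as ATP luminescence.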
# [6] = qHTS assay to test for compound auto fluorescence at 590 nm (red) in HepG2 cells (AID 720674)
# How it was run: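 Fluorescence at 590 nm emission following 540 nm excitation was recorded from HepG2 wells one hour after compound transfer, with DMSO-only wells as vehicle and Rose Bengal sodium equivalency as the scale.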
# [7] = qHTS assay to test for compound auto fluorescence at 460 nm (blue) in HEK293 cells (AID 720678)
# How it was run: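 Blue read-out at excitation 405 nm and emission 460 nm follows overnight compound exposure of HEK293 cells at 37C in 5% CO2. Activity is given as auto fluorescence equivalency to triamterene.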
# [8] = qHTS assay to test for compound auto fluorescence at 590 nm (red) in HEK293 cells (AID 720679)
# How it was run: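 Red channel, Ex/Em 540/590nm; signal expressed as equivalency to Rose Bengal sodium. HEK293, 2,000 cells/well, 10% dialyzed FBS; 23 nL compound pinned after 4-5 hr attachment; overnight 37C/5% CO2 before reading.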
# [9] = qHTS assay to test for compound auto fluorescence at 535 nm (green) in HEK293 cells (AID 720680)
# [10] = qHTS assay to test for compound auto fluorescence at 460 nm (blue) in HEK293 cell free culture (AID 720681)
# How it was run: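 Compounds were added to cell-free DMEM with 10% FBS and fluorescence read directly. The blue channel used 405 nm excitation and 460 nm emission, with triamterene as the reference fluorophore.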
# [11] = qHTS assay to test for compound auto fluorescence at 535 nm (green) in HEK293 cell free culture (AID 720682)
# How it was run: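 Measurement is a direct plate read of green fluorescence (485 nm in, 535 nm out) after compound addition to serum-supplemented DMEM lacking cells, with fluorescein used to express intensities.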
# [12] = qHTS assay to test for compound auto fluorescence at 590 nm (red) in HEK293 cell free culture (AID 720683)
# How it was run: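 Cell-free wells of DMEM with 10% FBS received compound, and intrinsic fluorescence was read at excitation/emission 540/590 nm. Values expressed as equivalence to Rose Bengal sodium.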
# [13] = qHTS assay to test for compound auto fluorescence at 460 nm (blue) in HepG2 cell free culture (AID 720685)
# How it was run: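 Compound (23 nL) or DMSO pinned into cell-free MEM with 10% FBS; blue fluorescence read at 405/460 nm excitation/emission, expressed as auto-fluorescence equivalency to triamterene.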
# [14] = qHTS assay to test for compound auto fluorescence at 535 nm (green) in HepG2 cell free culture (AID 720686)
# [15] = qHTS assay to test for compound auto fluorescence at 460 nm (blue) in HepG2 cells (AID 720687)
# How it was run: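 HepG2 cells in MEM with 10% FBS, attached overnight at 37 C, were exposed to compound or DMSO for 1 hr at 37 C, 5% CO2. Blue fluorescence was read at 405/460 nm, with triamterene as reference fluorophore.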
# [16] = biological target: Glucocorticoid receptor (Homo sapiens) (UniProt P04150); assay: qHTS assay to identify small molecule agonists of the glucocorticoid receptor (GR) signaling pathway (AID 720691; active = well fitted activation curve with a large enough effect in the signal ratio in the repeat runs, not every such curve was filed as active; the % refers to the signal ratio)
# Glucocorticoid receptor (Homo sapiens), sequence (P04150 whole entry, looked up): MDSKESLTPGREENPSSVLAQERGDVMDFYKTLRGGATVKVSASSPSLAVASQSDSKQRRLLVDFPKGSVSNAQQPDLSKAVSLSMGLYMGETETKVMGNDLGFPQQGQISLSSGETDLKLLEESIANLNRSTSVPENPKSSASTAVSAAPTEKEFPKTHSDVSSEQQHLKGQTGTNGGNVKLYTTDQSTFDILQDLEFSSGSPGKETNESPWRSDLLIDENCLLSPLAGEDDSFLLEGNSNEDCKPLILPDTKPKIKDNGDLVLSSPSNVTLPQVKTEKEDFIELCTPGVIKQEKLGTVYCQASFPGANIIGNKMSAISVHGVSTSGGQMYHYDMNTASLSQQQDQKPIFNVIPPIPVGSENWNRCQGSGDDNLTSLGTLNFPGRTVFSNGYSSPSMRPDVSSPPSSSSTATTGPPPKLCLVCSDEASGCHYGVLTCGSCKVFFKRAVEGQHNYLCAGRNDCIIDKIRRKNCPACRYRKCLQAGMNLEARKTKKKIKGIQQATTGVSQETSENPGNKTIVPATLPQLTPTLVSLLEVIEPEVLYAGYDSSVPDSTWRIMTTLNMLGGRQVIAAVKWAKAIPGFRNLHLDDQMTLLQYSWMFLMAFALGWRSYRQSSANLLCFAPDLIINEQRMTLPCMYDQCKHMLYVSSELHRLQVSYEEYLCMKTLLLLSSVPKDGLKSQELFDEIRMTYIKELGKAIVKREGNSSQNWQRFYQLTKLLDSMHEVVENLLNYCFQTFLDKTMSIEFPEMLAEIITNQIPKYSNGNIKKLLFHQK
# How it was run: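 GR-bla HeLa cells (beta-lactamase reporter under glucocorticoid response element) were plated 4 h at 37 C/5% CO2, given compounds in DMSO, and incubated 18 h at 37 C. LiveBLAzer B/G FRET substrate was added for 2 h at room temperature, then fluorescence intensity read.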
# [17] = qHTS assay for small molecule disruptors of the mitochondrial membrane potential (AID 720635); also: potency is read from the fitted curve at half-maximal effect
# How it was run: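 HepG2 cells exposed to compound 1 hr at 37C, then Mito-MPS dye 30 min. Ratio read of aggregate (540/590 nm) versus monomer (490/535 nm) fluorescence.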
# [18] = qHTS assay to test for compound auto fluorescence at 535 nm (green) in HepG2 cells (AID 720675)
# [19] = biological target: Glucocorticoid receptor (Homo sapiens) (UniProt P04150); assay: qHTS assay to identify small molecule antagonists of the glucocorticoid receptor (GR) signaling pathway (AID 720692; active = well fitted inhibition curve with a large enough effect in the signal ratio in the repeat runs, not every such curve was filed as active; the % refers to the signal ratio)
# How it was run: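 GR-bla HeLa cells (beta-lactamase reporter under glucocorticoid response element) were pre-plated 4 h at 37 C, treated with compounds plus 5 nM dexamethasone (final) for 18 h, then read by LiveBLAzer B/G FRET fluorescence after 2 h.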
# [20] = qHTS assay to test for compound auto fluorescence at 590 nm (red) in HepG2 cell free culture (AID 720684)
# How it was run: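 Compounds are added to culture medium (MEM, 10% FBS) lacking cells, then fluorescence is read at excitation 540 nm, emission 590 nm, with Rose Bengal sodium as the equivalency standard.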
SMILES,Potency [1],Potency [2],Potency [3],Potency [4],Potency [5],Potency [6],Potency [7],Potency [8],Potency [9],Potency [10],Potency [11],Potency [12],Potency [13],Potency [14],Potency [15],Potency [16],Potency [17],Potency [18],Potency [19],Potency [20]
CCCCN(CCCC)CC(O)c1cc(Cl)cc2c1-c1ccc(Cl)cc1/C2=C/c1ccc(Cl)cc1 (configuration not stated),inactive,inactive,inactive,inactive,inactive,inactive,inactive,inactive,inactive,inactive,inactive,inactive,inactive,inactive,inactive,inactive,,,,
CC(C)Cn1cnc2c(N)nc3ccccc3c21,,inactive,inactive,inactive,inactive,inactive,inactive,inactive,inactive,inactive,inactive,inactive,inactive,inactive,inactive,inactive,inactive,inactive,inactive,
COC(=O)c1ccccc1C,inactive,,inactive,inactive,inactive,inactive,,inactive,inactive,inactive,inactive,inactive,,inactive,inactive,inactive,,inactive,inactive,inactive
CC[N+](CC)(CC)CCOC(=O)C(C1CCCC1)C1CCCC1,,inactive,inactive,inactive,inactive,inactive,inactive,inactive,inactive,inactive,inactive,inactive,,inactive,inactive,,inactive,inactive,,inactive
CNC(=O)c1ccccc1Sc1ccc2c(/C=C/c3ccccn3)n[nH]c2c1,0.75 µM (active),,inactive,13.3 µM (active),,inactive,inactive,inactive,inactive,inactive,inactive,inactive,,inactive,inactive,,2.37 µM (active),inactive,inactive,inactive
c1cnccn1,inactive,,inactive,inactive,inactive,inactive,inactive,inactive,inactive,inactive,inactive,,,inactive,inactive,,,,,
Cl[Si](Cl)(c1ccccc1)c1ccccc1,,inactive,inactive,inactive,inactive,inactive,inactive,inactive,inactive,inactive,inactive,,inactive,inactive,inactive,inactive,5.57 µM (active),inactive,,inactive
Cc1ccc(N/N=c2\c(=O)cc/c(=N\Nc3ccc(S(=O)(=O)O)cc3)c2=O)c(C)c1,inactive,,inactive,61.1 µM (active),inactive,inactive,,inactive,inactive,inactive,inactive,inactive,inactive,inactive,inactive,,,inactive,,inactive
S=c1nccc[nH]1,,inactive,inactive,inactive,inactive,inactive,inactive,inactive,inactive,inactive,inactive,inactive,inactive,inactive,inactive,,inactive,,,inactive
Clc1nnc(Cl)c2ccccc12,inactive,,,inactive,inactive,inactive,inactive,inactive,inactive,inactive,inactive,,inactive,,inactive,inactive,,inactive,,inactive
Oc1ccccc1O,,inactive,43.8 µM (active) and 30.6 µM (active),inactive,inactive,inactive,inactive,inactive,inactive,inactive,inactive,inactive,inactive,inactive,inactive,inactive,inactive,inactive,,inactive
COc1cc2nc(N3CCN(C(=O)c4ccco4)CC3)nc(N)c2cc1OC,13.3 µM (active),,inactive,,inactive,inactive,inactive,inactive,inactive,inactive,inactive,inactive,inactive,,inactive,inactive,inactive,inactive,,inactive
O=C(O)CN(CCN(CC(=O)O)CC(=O)O)CC(=O)O,inactive,,,inactive,,inactive,,inactive,inactive,inactive,inactive,inactive,inactive,,inactive,,,inactive,,
Cc1c(C)c2c(c(C)c1O)CC[C@@](C)(CCC[C@H](C)CCC[C@H](C)CCCC(C)C)O2,,inactive,inactive,inactive,inactive,inactive,,inactive,inactive,inactive,inactive,inactive,inactive,inactive,inactive,inactive,inactive,inactive,,inactive
O=C(/C=C/c1ccccc1)OC/C=C/c1ccccc1,inactive,,inactive,inactive,inactive,inactive,inactive,inactive,inactive,inactive,inactive,,inactive,inactive,inactive,inactive,,inactive,inactive,inactive
COc1ccc(-c2coc3cc(O)ccc3c2=O)cc1,,1.72 µM (active),inactive,inactive,inactive,inactive,,inactive,inactive,inactive,inactive,inactive,inactive,inactive,inactive,inactive,10.9 µM (active),inactive,,inactive
